The values below come from PubChem BioAssay AID2732 (Emory University Molecular Libraries Screening Center, 2010).

The whole screen tested about 220,000 compounds, of which about 8,200 (3.7%) were called active. This excerpt belongs to a sample that is enriched for actives. Unmarked numbers belong to inactive results.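 The calls were made as follows: active = compounds that reduced the stress-induced luciferase reporter signal by more than about 70% of percent inhibition (limit read from the data); inactive = the rest.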

The nature of this assay: inhibitors of CHOP promoter induction, primary screen, cell-based, unfolded protein response, luciferase reporter (AID 2732).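 Also: 0% = tunicamycin plus vehicle and 100% = wells without tunicamycin.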 To be noted: CHO-K1 CHOP-promoter luciferase, tunicamycin-induced, 15-18 h; at 10 µM; hits give high values. For orientation: A reporter such as luciferase makes a cellular process visible.
On to `O=C(Cc1ccccc1)NNC1CC(=O)N(c2ccc(Br)cc2)C1=O` (stereo not drawn), for which the inhibition (in general, the drop in the measured response relative to a control, in per cent) is 17%. The figure for `O=C(CCn1nnc2ccccc2c1=O)N[C@@H](Cc1c[nH]c2ccccc12)C(=O)O` is 5.85%; for `COc1ccc2c(c1)C(C)=CC(C)(C)N2C(=O)CNCc1ccc2c(c1)OCO2` it is 73.7% (active); for `O=C(/C=C/c1ccc(Cl)cc1)N1CCN(c2ccccc2[N+](=O)[O-])CC1` it is 32.3%.

`Cc1nnc(NC(=O)Nc2ccc(Cl)c(Cl)c2)s1`: the inhibition is 86.9% (active).

For the compound `Cc1cc(C)c(C)c(S(=O)(=O)N[C@@H](C)C(=O)OC(C)C(=O)NC(N)=O)c1C` (stereo partly drawn), the inhibition was -9.66%. Next, `CCN1CCN(c2cc3nc(C)n(Cc4ccccc4)c(=O)c3cc2NC(=O)c2ccccc2F)CC1`: 95.7% (active); `Nc1ccccc1SC(C[N+](=O)[O-])c1ccccc1` (stereo not drawn): 46.3%; `C=CCn1c(SCn2nnc3ccccc3c2=O)nnc1-c1ccc(Cl)cc1`: 17.8%. `Cc1ccc(-c2noc(CSc3nnc(-c4ccccc4)n3C)n2)cc1`: the inhibition was 66.5%. Next, `Cc1cc(C(=O)CCl)c(C)n1CC1COc2ccccc2O1` (stereo not drawn): 106% (active); `CSc1nnnn1-c1c(C)cc(C)cc1C`: 3.56%; `CCOC(=O)C1=C(CSc2nccn2C)NC(=O)NC1c1ccc(OC)cc1` (stereo not drawn): 34.2%. Next, `O=c1ccn(Cc2ccccc2Cl)cc1`: 68.6%. Next, `Cc1ccc(-n2ncc3c(=O)[nH]cnc32)c(C)c1`: 31.6%.

For `COc1ccc(Cl)cc1NC(=O)CCN1CCOCC1`, the inhibition is 5.05%. In the case of `CCn1c(=O)c2cc(C(=O)Nc3cccc(C(C)=O)c3)sc2c2ccccc21`, the inhibition is -10.2%. The figure for `Cc1cc(C2=NNC(=Nc3ccc(S(=O)(=O)N4CCOCC4)cc3)SC2)c(C)n1CC1CCCO1` (stereo not drawn) is 6.71%. For `Cc1cccc(C)c1Nc1c(-c2ccccc2O)nc2ncccn12`, the inhibition was 6.71%. The figure for `Cc1ccccc1-c1n[nH]c(=S)n1/N=C/c1ccc(-c2ccccc2Br)o1` is 72.8% (active); for `Cn1nc(C(F)(F)F)cc1C(=O)O` it is 13.6%.

As for `CSc1nc(C)nc2c1c(=O)n(C)c(=O)n2C`, the inhibition was 11.2%.

Take `O=c1[nH]nc(SCCS(=O)(=O)c2ccc(F)cc2)n1-c1ccccc1C(F)(F)F`: the inhibition was 10.5%. For the compound `O=C(CNC(c1ccccc1)c1ccccc1)Nc1ccc(F)cc1`, the inhibition was 23.2%. As for `COc1ccc2nc(NC(=O)NC3CCCCC3)sc2c1`, the inhibition is 26.1%. In the case of `Cc1ccc(/C=N/NC(=S)Nc2cccc(S(=O)(=O)N(C)C)c2)o1`, the inhibition is 36%. The figure for `CCOC(=O)C1C(c2ccc(OC)c(OC)c2)c2c([nH][nH]c2=O)CC1(C)O` (stereo not drawn) is 3.71%; for `O=C(NCc1ccccc1)c1ccc(CNc2c(N3CCCC3)c(=O)c2=O)cc1` it is 3.8%. The figure for `COc1cc(/C=N\Nc2nc(-c3cccs3)c(NC(C)=O)s2)ccc1O` is -7.52%.

On to `CC(C)=CCC/C(C)=C/C(=O)O`, for which the inhibition is -11.9%. Turning to `CC(C)(C)C(=O)NNC(=O)c1ccc(Oc2cc(Cl)cc(Cl)c2)o1`, the inhibition is 1.32%. Turning to `CCCN1CNC(=S)N(CCc2ccccc2)C1`, the inhibition was 1.62%. The figure for `CCc1ccc[n+](-c2nc([O-])sc2C=O)c1` is 9.23%. Next, `OC(c1nc2ccccc2[nH]1)C(O)C(O)C(O)c1nc2ccccc2[nH]1` (stereo not drawn): 4.88%; `Cc1ccc(Nc2nc(-c3ccc(O)cc3O)cs2)nc1`: 88.9% (active); `O=C(Cn1nnc(N2CCCCC2)n1)c1ccc(Cl)c(Cl)c1`: 6.73%. On to `CC(/C=C/c1ccccc1)=N\NC(=O)C1CC1(C)c1ccccc1` (stereo not drawn), for which the inhibition is 43.4%. The figure for `COCCn1nnnc1C(c1ccccc1Cl)N1CCN(c2ccccc2OC)CC1` (stereo not drawn) is 81.6% (active); for `O=C(C[n+]1cc(-c2ccc(Cl)c(Cl)c2)n2c1CCC2)c1cccs1` it is -8.35%. The figure for `O=C(Nc1nnc(CCN2CCCCC2)s1)c1cccc(Cl)c1` is 6.02%. Turning to `COc1ccc(SC[C@H](Cc2ccccc2)N2CCN(CCc3ccccc3)CCC2=O)cc1`, the inhibition was 26.9%. Next, `COc1ccc(Nc2cc(Cl)ccc2C(=O)O)cn1`: 9.7%; `O=[N+]([O-])c1ccc(N/N=C2/CCCCC2c2ccccn2)c([N+](=O)[O-])c1` (stereo not drawn): 80.1% (active). On to `CCCCC(CC)CNC(=O)C(=O)C1C(=O)Nc2ccccc21` (stereo not drawn), for which the inhibition was 86.7% (active).

Turning to `Oc1[nH]c2ccc(Br)cc2c1N=Nc1nn[nH]n1`, the inhibition is -5.13%. As for `Cc1ccc(C2(C(F)(F)F)N=C3Sc4cc(C)cc(C)c4N3C(=O)N2)cc1` (stereo not drawn), the inhibition was 76.7% (active). For `CCOC(=O)c1c(-c2ccc(C)cc2)csc1/N=C(\C)C1=C(O)c2ccccc2C1=O`, the inhibition was 3.26%. Next, `COC(=O)c1sccc1NC(=S)Nc1ccc(C)cc1`: 10.2%; `Cc1cc2nnc(SCC(=O)N3CCN(c4ccccc4)CC3)n2c(N)n1`: 23.7%. For the compound `COC(OC)c1ccnc(SCc2ccccc2Cl)n1`, the inhibition is 15.3%. In the case of `CCc1cccc(CC)c1NC(=S)Nc1ccc2cn[nH]c2c1`, the inhibition is 22.1%. Next, `O=C(Oc1ccc(-c2nc(-c3ccccn3)no2)cc1)c1ccccc1`: 83.7% (active); `COc1cccc(OC)c1CN(C)C(=O)c1cnccc1C(F)(F)F`: 16.4%. The figure for `NCC(=O)c1cccc2ccc[n+]([O-])c12` is -8.9%. The figure for `CCCCN1Cc2c(nc3cc(-c4ccccc4)[nH]n3c2=O)C1=O` is -7.2%. Consider `O=C(Cn1cc(C(F)(F)F)ccc1=O)N/N=C/c1ccc(Cl)cc1Cl`, for which the inhibition is 104% (active). The figure for `Oc1ccc(/C=N/NC2=NCCCCC2)c(O)c1` is -12.1%. `C#CCOCCOCCOCCNc1nc(N2CCN(C(=O)[C@H](CCC(=O)O)n3cc(C(N)CO)nn3)CC2)nc(N2CCN(C(=O)[C@H](CCCCN)n3cc(C(N)[C@H](C)CC)nn3)CC2)n1` (stereo partly drawn): the inhibition was -9.04%. Next, `NC(=O)c1sc2nc3c(c(-c4ccccc4)c2c1N)CCC3`: 70.9% (active); `CCOC(=O)c1c(-c2cccc(N)c2)cn2ccccc12`: 20%; `Cc1ccc(C(=O)NC(=S)Nc2ccc3[nH]c(=O)[nH]c3c2)cc1C`: 1.63%. The figure for `O=C(Oc1ccccc1)c1ccc2nccnc2c1` is -6.68%; for `CC#CC[N+](C)(C)CCCCCC` it is -9.84%.
